Laboratory results from PubChem BioAssay (EPA / NIEHS).
Calls of active or inactive are those of the source. The calls were made as follows: active = hit-call score of the fitted dose curve at least 0.9, where 1 is the maximum; inactive = score below 0.9.

Tests used:
[1] = ATG_E_Box_CIS: Attagene CIS-FACTORIAL HepG2 Assay for human Enhancer Box (E-box) (AID 2282936); settings: HepG2 E-box cis-reporter transcription, actives raise or lower the signal
Method in brief: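 First, HepG2 cells receive multiple cis-regulated reporter constructs by transient transfection. Next, chemicals are applied for 24 h. Finally, reporter mRNA is quantified via RT-PCR and capillary electrophoresis, with DMSO as baseline.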

[2] = ATG_M_61_CIS: Attagene CIS-FACTORIAL HepG2 Assay for M61 Transcription Factor (Internal Marker) (AID 2282937); settings: HepG2 Attagene CIS-FACTORIAL M61 internal marker reporter; actives raise or lower the signal
Method in brief: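 Fluorescence from labelled cDNA fragments, separated by capillary electrophoresis, quantifies reporter induction. HepG2 cells bearing transiently transfected cis-promoter MRTUs were incubated with test chemical for 24 h; DMSO defined baseline for gain/loss fitting.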

[3] = ATG_EGR_CIS: Attagene CIS-FACTORIAL HepG2 Assay for human Early Growth Response 1 (EGR1) (AID 2282938); settings: HepG2 Attagene CIS-FACTORIAL EGR reporter mRNA; actives raise or lower the signal
Method in brief: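 Cell-based multiplex transcription assay: HepG2 carrying transfected cis-element reporter units, 24 h chemical treatment. Fluorescence from capillary electrophoresis of RT-PCR products gives mRNA levels; fitting is bidirectional relative to DMSO.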

[4] = ATG_M_19_CIS: Attagene CIS-FACTORIAL HepG2 Assay for M19 Transcription Factor (Internal Marker) (AID 2282939); settings: HepG2 Attagene CIS-FACTORIAL M19 internal marker reporter; actives raise or lower the signal
Method in brief: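 Chemical-treated HepG2 (24 h) with MRTU constructs; reporter transcripts detected by fluorescent RT-PCR fragment analysis on capillary electrophoresis. Internal background marker, DMSO as baseline.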

[5] = ATG_ERE_CIS: Attagene CIS-FACTORIAL HepG2 Assay for Estrogen Response Element (ERE) (AID 2282940); settings: HepG2 ERE cis-reporter, Attagene RNA transcript; actives raise or lower the signal
Method in brief: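 Human liver cells (HepG2) bearing transiently transfected, promoter-regulated reporter units were exposed 24 h. Reporter mRNA induction was detected by capillary electrophoresis of labelled RT-PCR products and fitted bidirectionally to DMSO.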

[6] = ATG_Ets_CIS: Attagene CIS-FACTORIAL HepG2 Assay for human Erythroblast Transformation Specific (ETS) (AID 2282941); settings: HepG2 ETS cis-reporter transcription, actives raise or lower the signal
Method in brief: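 After transient cis-reporter transfection, HepG2 cells receive test chemical for 24 h. Reporter mRNA levels, measured by RT-PCR and capillary electrophoresis fluorescence, are analysed bidirectionally relative to the DMSO baseline.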

[7] = target: Hepatocyte nuclear factor 3-beta (Homo sapiens) (UniProt Q9Y261); test: ATG_FoxA2_CIS: Attagene CIS-FACTORIAL HepG2 Assay for human Forkhead box A2 (FOXA2) (AID 2282942); settings: HepG2 cis-reporter transcription factor activity, 24 h; actives raise or lower the signal
Method in brief: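 In transiently transfected human HepG2 cells, promoter-driven reporter mRNA levels after 24 h chemical exposure are determined via RT-PCR with capillary electrophoresis. DMSO serves as baseline for bidirectional fitting.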

[8] = ATG_FoxO_CIS: Attagene CIS-FACTORIAL HepG2 Assay for human Forkhead box O (FoxO) (AID 2282943); settings: HepG2 Attagene cis-reporter, FoxO element, mRNA; actives raise or lower the signal
Method in brief: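 HepG2 cells transiently transfected with cis-element-driven reporter units report endogenous FoxO activity. After 24 h chemical exposure, reporter mRNA quantified by RT-PCR, fluorescent labeling, HpaI digestion and capillary electrophoresis; bidirectional fit versus DMSO.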

[9] = ATG_GATA_CIS: Attagene CIS-FACTORIAL HepG2 Assay for human GATA Binding Protein (AID 2282944); settings: HepG2 GATA cis-element reporter, Attagene multiplex mRNA; actives raise or lower the signal
Method in brief: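 Transfected cis-reporter HepG2 cells were treated with chemicals for 24 hours. Total RNA was then converted to cDNA, amplified with reporter-specific primers and analysed by fluorescent capillary electrophoresis, using DMSO-treated wells as baseline.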

[10] = ATG_GLI_CIS: Attagene CIS-FACTORIAL HepG2 Assay for human Zinc Finger Protein GLI1 (AID 2282945); settings: HepG2, Attagene cis-factorial reporter mRNA, GLI element; actives raise or lower the signal
Method in brief: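 Transiently transfected HepG2 cells report endogenous transcription factor activity via cis-element-driven reporter units. After 24 h compound exposure, reporter mRNA was measured by RT-PCR with capillary electrophoresis; bidirectional fitting against DMSO baseline.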

[11] = target: Bile acid receptor (Homo sapiens) (UniProt Q96RI1); test: ATG_IR1_CIS: Attagene CIS-FACTORIAL HepG2 Assay for human Nuclear Receptor Subfamily 1 Group H Member 4 (NR1H4), IR1 submotif (AID 2282946); settings: IR1 reporter transcription, actives raise or lower the signal
Method in brief: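 HepG2 cells transiently transfected with multiple cis-promoter-driven reporter units to measure endogenous transcription factor activity; 24 h exposure. Reporter mRNA read by RT-PCR, FAM labelling, HpaI digestion and capillary electrophoresis. Bidirectional fit versus DMSO.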

[12] = ATG_ISRE_CIS: Attagene CIS-FACTORIAL HepG2 Assay for human Interferon Regulatory Factor 1 (IRF1) binding to an Interferon-Stimulated Response Element (ISRE) (AID 2282948); settings: HepG2 ISRE cis-reporter (Attagene), mRNA transcription readout; actives raise or lower the signal
Method in brief: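 Quantitation relies on labelled RT-PCR fragments separated by capillary electrophoresis. Human HepG2 cells bearing cis-promoter reporter constructs were treated 24 h; DMSO served as baseline for bidirectional fitting.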

[13] = ATG_M_32_CIS: Attagene CIS-FACTORIAL HepG2 Assay for M32 Transcription Factor (Internal Marker) (AID 2282949); settings: HepG2 Attagene cis-factorial M32 reporter, mRNA; actives raise or lower the signal;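 also: background control marker of the multiplexed CIS panel rather than a real target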
Method in brief: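 Following 24 h chemical exposure of HepG2 cells transiently expressing cis-promoter reporter constructs, reporter transcript levels were determined by RT-PCR with fluorescent labelling and capillary electrophoresis, then fitted bidirectionally against DMSO.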

[14] = ATG_M_06_CIS: Attagene CIS-FACTORIAL HepG2 Assay for M06 Transcription Factor (Internal Marker) (AID 2282950); settings: HepG2 Attagene CIS-FACTORIAL M06 internal marker reporter; actives raise or lower the signal
Method in brief: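 Cells (HepG2, transiently carrying cis-driven reporter units) receive chemical for 24 h before RNA isolation. Reporter cDNA is PCR-amplified, FAM-labelled by primer extension, HpaI-digested and sized on a capillary analyser.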

[15] = target: Hepatocyte nuclear factor 6 (Homo sapiens) (UniProt Q9UBC0); test: ATG_HNF6_CIS: Attagene CIS-FACTORIAL HepG2 Assay for human Hepatocyte Nuclear Factor 6 (HNF6) (AID 2282952); settings: HepG2 Attagene cis-factorial HNF6 reporter transcription; actives raise or lower the signal
Method in brief: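 Cells are HepG2 carrying transiently transfected cis-promoter reporter units. Treatment lasts 24 h, after which reporter transcripts are reverse-transcribed, amplified, FAM-labelled and sized by capillary electrophoresis. DMSO serves as baseline.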

[16] = ATG_MRE_CIS: Attagene CIS-FACTORIAL HepG2 Assay for human Metal Responsive Element (MRE) (AID 2282954); settings: HepG2 MRE cis-reporter transcription, Attagene multiplex; actives raise or lower the signal
Method in brief: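 Fluorescent reporter fragments separated by capillary electrophoresis give mRNA induction for the MRE unit after 24 h treatment of transfected HepG2 cells. Endogenous transcription-factor activity is read; DMSO serves as negative control and baseline.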

[17] = target: Heat shock factor protein 1 (Homo sapiens) (UniProt Q00613); test: ATG_HSE_CIS: Attagene CIS-FACTORIAL HepG2 Assay for human Heat Shock Transcription Factor 1 (HSE) (AID 2282953); settings: HepG2 HSE cis-reporter, Attagene RNA transcription; actives raise or lower the signal
Method in brief: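 Liver-derived HepG2 cells carry transiently introduced multiple reporter units governed by cis promoters. Reporter RNA measured 24 h post-dose through reverse transcription, PCR amplification, fluorescent labelling and capillary electrophoresis, normalised to DMSO.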

[18] = ATG_PBREM_CIS: Attagene CIS-FACTORIAL HepG2 Assay for human Phenobarbital-responsive Enhancer Module (PBREM) (AID 2282955); settings: HepG2 PBREM cis-reporter, Attagene multiplexed transcription; actives raise or lower the signal
Method in brief: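 After a 24 h incubation with test chemical, transfected HepG2 cells yield total RNA; reporter-specific RT-PCR products are fluorescently labelled, HpaI-digested and resolved by capillary electrophoresis against ROX size standards.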

[19] = ATG_GRE_CIS: Attagene CIS-FACTORIAL HepG2 Assay for human Glucocorticoid Response Elements (GRE) (AID 2282947); settings: HepG2 GRE cis-reporter, Attagene multiplex mRNA; actives raise or lower the signal
Method in brief: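 Endogenous transcription factor activity is read through cis-element reporter constructs transiently transfected into HepG2 cells. After 24 h treatment, labelled RT-PCR products are resolved by capillary electrophoresis; DMSO sets baseline for bidirectional curve fitting.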

[20] = target: Hypoxia-inducible factor 1-alpha (Homo sapiens) (UniProt Q16665); test: ATG_HIF1a_CIS: Attagene CIS-FACTORIAL HepG2 Assay for human Hypoxia Inducible Factor 1 (HIF1A) (AID 2282951); settings: HepG2 Attagene cis-factorial HIF1a reporter transcription; actives raise or lower the signal
Method in brief: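 In this multiplexed cell assay, HepG2 cells bearing transfected cis reporters are dosed for 24 h and reporter mRNA is read by RT-PCR plus capillary electrophoresis; signal increases and decreases are both scored against DMSO.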

Measured: outcome

Hepatocyte nuclear factor 3-beta (Homo sapiens), sequence (Q9Y261 whole entry, looked up): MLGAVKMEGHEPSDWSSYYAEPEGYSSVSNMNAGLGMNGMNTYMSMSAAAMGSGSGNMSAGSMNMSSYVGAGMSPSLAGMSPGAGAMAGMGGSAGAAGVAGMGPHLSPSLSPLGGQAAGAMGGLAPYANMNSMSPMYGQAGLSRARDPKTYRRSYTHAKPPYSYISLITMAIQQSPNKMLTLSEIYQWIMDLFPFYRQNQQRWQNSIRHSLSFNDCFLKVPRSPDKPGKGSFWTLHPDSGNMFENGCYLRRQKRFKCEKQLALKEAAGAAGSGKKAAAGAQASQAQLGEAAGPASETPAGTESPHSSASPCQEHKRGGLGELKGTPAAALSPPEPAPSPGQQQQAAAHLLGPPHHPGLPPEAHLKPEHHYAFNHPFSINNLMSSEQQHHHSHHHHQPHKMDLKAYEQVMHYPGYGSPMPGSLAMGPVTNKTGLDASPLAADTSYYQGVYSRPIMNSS
Heat shock factor protein 1 (Homo sapiens), sequence (Q00613 whole entry, looked up): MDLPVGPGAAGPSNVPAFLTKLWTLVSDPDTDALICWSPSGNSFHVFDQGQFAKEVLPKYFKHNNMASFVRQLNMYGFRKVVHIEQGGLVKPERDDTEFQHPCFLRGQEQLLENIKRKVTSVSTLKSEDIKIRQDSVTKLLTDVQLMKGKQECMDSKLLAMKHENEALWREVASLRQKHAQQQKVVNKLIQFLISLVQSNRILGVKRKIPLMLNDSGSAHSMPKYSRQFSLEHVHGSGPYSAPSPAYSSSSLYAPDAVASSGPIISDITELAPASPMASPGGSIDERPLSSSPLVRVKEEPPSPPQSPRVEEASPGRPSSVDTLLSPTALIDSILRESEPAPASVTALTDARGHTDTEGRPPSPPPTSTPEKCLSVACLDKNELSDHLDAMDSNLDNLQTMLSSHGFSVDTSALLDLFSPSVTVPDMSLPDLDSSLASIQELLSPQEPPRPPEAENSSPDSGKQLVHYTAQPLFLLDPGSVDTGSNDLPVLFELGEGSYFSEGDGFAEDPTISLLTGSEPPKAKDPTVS
Hepatocyte nuclear factor 6 (Homo sapiens), sequence (Q9UBC0 whole entry, looked up): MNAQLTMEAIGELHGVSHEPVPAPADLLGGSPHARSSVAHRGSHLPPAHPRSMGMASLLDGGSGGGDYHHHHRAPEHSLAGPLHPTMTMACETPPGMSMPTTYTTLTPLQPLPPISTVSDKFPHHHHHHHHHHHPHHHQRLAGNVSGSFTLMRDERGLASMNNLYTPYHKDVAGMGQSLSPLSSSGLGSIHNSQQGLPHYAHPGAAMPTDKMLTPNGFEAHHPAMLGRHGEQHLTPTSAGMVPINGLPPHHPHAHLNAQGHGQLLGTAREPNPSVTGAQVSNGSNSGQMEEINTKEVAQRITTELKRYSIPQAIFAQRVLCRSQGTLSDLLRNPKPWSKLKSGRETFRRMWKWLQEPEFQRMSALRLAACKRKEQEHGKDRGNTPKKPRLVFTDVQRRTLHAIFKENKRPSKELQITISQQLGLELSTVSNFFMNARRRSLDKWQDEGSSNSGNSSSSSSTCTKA
Bile acid receptor (Homo sapiens), sequence (Q96RI1 whole entry, looked up): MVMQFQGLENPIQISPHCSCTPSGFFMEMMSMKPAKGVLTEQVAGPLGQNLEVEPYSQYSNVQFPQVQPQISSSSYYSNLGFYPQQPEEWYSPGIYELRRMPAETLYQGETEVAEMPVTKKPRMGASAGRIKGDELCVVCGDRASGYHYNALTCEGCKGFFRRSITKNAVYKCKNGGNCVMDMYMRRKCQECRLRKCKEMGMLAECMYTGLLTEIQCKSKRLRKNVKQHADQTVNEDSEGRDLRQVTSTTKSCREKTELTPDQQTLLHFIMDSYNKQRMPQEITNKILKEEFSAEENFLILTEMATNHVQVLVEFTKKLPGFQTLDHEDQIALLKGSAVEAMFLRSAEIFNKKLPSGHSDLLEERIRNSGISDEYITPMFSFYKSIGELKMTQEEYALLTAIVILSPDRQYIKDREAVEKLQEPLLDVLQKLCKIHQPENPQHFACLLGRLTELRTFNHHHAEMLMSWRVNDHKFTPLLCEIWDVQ
Hypoxia-inducible factor 1-alpha (Homo sapiens), sequence (Q16665 whole entry, looked up): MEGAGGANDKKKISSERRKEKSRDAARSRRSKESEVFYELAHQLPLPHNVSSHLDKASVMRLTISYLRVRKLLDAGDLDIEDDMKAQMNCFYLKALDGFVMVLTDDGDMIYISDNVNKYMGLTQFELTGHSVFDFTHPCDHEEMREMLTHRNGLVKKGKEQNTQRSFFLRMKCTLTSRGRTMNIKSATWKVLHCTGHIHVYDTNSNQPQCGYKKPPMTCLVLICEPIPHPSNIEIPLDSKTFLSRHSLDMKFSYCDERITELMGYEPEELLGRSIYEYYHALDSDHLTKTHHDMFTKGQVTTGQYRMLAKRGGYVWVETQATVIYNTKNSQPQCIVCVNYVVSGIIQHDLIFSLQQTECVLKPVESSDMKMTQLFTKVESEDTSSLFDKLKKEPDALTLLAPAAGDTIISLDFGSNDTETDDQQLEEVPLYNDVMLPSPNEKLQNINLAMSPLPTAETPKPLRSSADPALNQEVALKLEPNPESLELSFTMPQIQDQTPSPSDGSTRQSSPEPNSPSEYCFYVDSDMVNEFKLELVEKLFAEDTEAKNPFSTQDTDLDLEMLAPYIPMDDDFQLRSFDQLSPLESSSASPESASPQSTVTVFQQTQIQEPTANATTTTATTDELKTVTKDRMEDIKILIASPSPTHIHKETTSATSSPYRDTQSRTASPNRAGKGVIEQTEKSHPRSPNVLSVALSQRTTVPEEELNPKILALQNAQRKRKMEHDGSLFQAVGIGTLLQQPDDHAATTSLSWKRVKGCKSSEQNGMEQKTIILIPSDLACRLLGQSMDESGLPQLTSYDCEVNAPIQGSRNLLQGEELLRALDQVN

Cn1c(=O)c2[nH]cnc2n(C)c1=O
not listed: [17] | [18] | [19] | [20]
inactive: all other assays above

O=C(O)c1ccc2c(c1)nc(C(=O)NC1CCN(C3CC3)CC1)n2Cc1cc(-c2ccc(Cl)s2)on1
not listed: [19] | [20]
inactive: all other assays above

CCCCOC(=O)c1ccccc1
not listed: [11] | [17] | [18]
inactive: all other assays above

CC[C@H](C)C(=O)O[C@H]1C[C@H](O)C=C2C=C[C@H](C)[C@H](CC[C@@H](O)C[C@@H](O)CC(=O)O)[C@H]21
not listed: [11] | [17] | [18] | [20]
inactive: all other assays above

CCn1nc(C)c2c1C(=O)NCC(c1ccc(O)cc1)=N2
not listed: [11] | [17] | [20]
inactive: all other assays above

CCCCCCOC(=O)CC(CC(=O)OCCCCCC)(OC(=O)CCC)C(=O)OCCCCCC
not listed: [11] | [17] | [20]
inactive: all other assays above

NC(N)=O
not listed: [11] | [19] | [20]
inactive: all other assays above

OC(Cn1cncn1)(Cn1cncn1)c1ccc(F)cc1F
not listed: [11] | [17] | [18] | [20]
inactive: all other assays above

CCc1ccc(O)c(C(C)(C)C)c1
not listed: [11] | [17] | [18] | [20]
inactive: all other assays above

COS(C)(=O)=O
not listed: [11] | [17] | [20]
inactive: all other assays above

Cc1ccc(S(=O)(=O)NC(=O)NN2CCCCCC2)cc1
not listed: [11] | [17] | [20]
inactive: all other assays above

CCCCCCCC1CCC(=O)O1 (configuration not stated)
not listed: [11] | [15] | [20]
inactive: all other assays above

O=C(NO)C1(NS(=O)(=O)c2ccc(Oc3ccc(F)cc3)cc2)CCOCC1
not listed: [11] | [17] | [18] | [20]
inactive: all other assays above

c1ccc2ncccc2c1
not listed: [11] | [20]
inactive: all other assays above

O=c1[nH]cnc2c1ncn2[C@H]1CC[C@@H](CO)O1
not listed: [11] | [17] | [20]
inactive: all other assays above
